D2 ag-1 = HTS Assay for Allosteric Agonists of the Human D2 Dopamine Receptor: Primary Screen for Agonists; activation, % at 2 µM; actives 0.53% (n = 340,000); D(2) dopamine receptor (Homo sapiens), P14416; HEK293 T-REx D2 cells, calcium flux agonist mode;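 active = activation over 3 SD above normal in the single-dose calcium agonist read, cut at about 30% in these data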; also: 0% is about no effect
Target sequence (P14416 whole entry, looked up): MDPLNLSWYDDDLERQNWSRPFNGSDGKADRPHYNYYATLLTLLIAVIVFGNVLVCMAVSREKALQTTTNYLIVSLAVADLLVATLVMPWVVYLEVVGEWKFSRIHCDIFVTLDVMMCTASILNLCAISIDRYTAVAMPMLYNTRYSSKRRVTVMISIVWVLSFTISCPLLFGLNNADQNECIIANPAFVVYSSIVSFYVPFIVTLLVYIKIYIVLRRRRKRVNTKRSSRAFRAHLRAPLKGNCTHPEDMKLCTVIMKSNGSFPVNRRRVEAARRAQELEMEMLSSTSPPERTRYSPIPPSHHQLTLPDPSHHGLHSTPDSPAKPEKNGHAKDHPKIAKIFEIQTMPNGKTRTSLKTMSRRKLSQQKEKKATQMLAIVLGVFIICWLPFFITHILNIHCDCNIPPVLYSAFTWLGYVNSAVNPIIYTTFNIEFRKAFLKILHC
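Calcium-flux readout, 1 cycle/sec over 180 s following compound pin transfer, in inducible HEK293 Trex D2 cells (force-coupled); dopamine controls included. Positive calcium responses during this window marked compounds as potential agonists.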
D2 antag = HTS Assay for Allosteric Antagonists of the Human D2 Dopamine Receptor: Primary Screen for Antagonists. HEK293 TREx D2 cells, calcium flux, dopamine EC80. inhibition, % at 10 µM. actives 2% (n = 340,000); in the data active = inhibition above about 30%; inactive = below that, where a call was filed; also: 0% is about no effect
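Antagonism is scored as inhibition of an EC80 dopamine-evoked calcium signal in a force-coupled, tetracycline-inducible HEK293 T-REx D2 line, with compound present 180 s before agonist.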
D2 ag-2 = Beta-Arrestin HTS for Positive Allosteric Modulators of the Human D2 Dopamine Receptor: Agonists | D(2) dopamine receptor (Homo sapiens), P14416 | DiscoveRx PathHunter D2 beta-arrestin, luminescence, 90 min; 100% = 57 uM dopamine signal | activation, % (no concentration beside the values) | actives 0.084% (n = 360,000) | AID 624465, 2012; in the data active = activation above about 40%; inconclusive = between about 15% and that limit
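DiscoveRx PathHunter D2 beta-arrestin cells (2,100/well) attached overnight, then compound-stimulated 90 min at 37 C in HBSS/10 mM HEPES/0.1% Tween-20 buffer; beta-galactosidase complementation read by luminescence after 1 h at ambient temperature. Dopamine 57 uM final (EC100) as control.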
D2 PAM-1 = HTS Assay for Positive Allosteric Modulators of the Human D2 Dopamine Receptor: Primary Screen for Potentiators. D(2) dopamine receptor (Homo sapiens), P14416. HEK293 T-REx D2, calcium flux, EC20 dopamine potentiation. potentiation, % at 10 µM. actives 0.34% (n = 340,000);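 active = potentiation over 3 SD above the plate norm, cut at about 30% in these data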; also: 0% is about no effect
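Potentiation of an EC20 dopamine calcium response measured kinetically over 180 s, after a preceding 180 s compound-only read flagging agonists. Cells: inducible Hek293 Trex D2 line, 4000/well, cultured overnight at 30 C before dye loading.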
D2 PAM-2 = Beta-Arrestin HTS for Positive Allosteric Modulators of the Human D2 Dopamine Receptor: Potentiators; D(2) dopamine receptor (Homo sapiens), P14416; DiscoveRx D2 beta-arrestin cells, luminescence, 90 min; 100% = 57 uM dopamine signal; potentiation, % (concentration not given with the values); actives 0.23% (n = 360,000); AID 624464, 2012; in the data active = potentiation above about 50%; inconclusive = mostly about 30% to 49%
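PathHunter beta-arrestin assay in DiscoveRx D2 cells. Compounds were added with an EC20 of dopamine (50 nM final) for 90 min at 37 deg C. Luminescence was read 1 h after detection reagent, with 57 uM dopamine as the EC100 control.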
An asterisk follows results filed as active; u = inconclusive; x = not tested or not shown; ! = not confirmed by another sample. In the library only some 2.4% were active in any assay of this set; here they are far more common.

SMILES	D2 ag-1	D2 antag	D2 ag-2	D2 PAM-1	D2 PAM-2
CCSc1nnc(NC(=O)c2ccc(Br)s2)s1	1	-11	-2	0	-18
Fc1ccc(/C=N/n2c(C3CCCCC3)n[nH]c2=S)cc1	0	50*	u	7	-6
Cc1ccc(OCCCC(=O)Nc2nc3ccccc3[nH]2)cc1	0	-12	5	11	8
O=C(COC(=O)c1cc[n+]([O-])cc1)NCCc1ccc(Cl)cc1Cl	1	34*	-14	-1	0
Cc1cc(C)n(C(=O)C(C)N2C(=O)c3ccccc3C2=O)n1 (centres undefined)	-1	-7	-2	31*	-2
O=C(Nc1ccc2c(c1)OCCO2)c1cc2ccccc2o1	-1	33*	0	-6	-18
CCOC(=O)Cn1ncc(-c2ccccc2)c1N	0	57*	-2	-6	20
CCN(C(=O)c1c(C)oc2ncnc(N3CCCCC3)c12)c1cc(C)ccc1C	-2	x	x	2	x
CC(C)CCNC(=O)c1cn(C)c2ccc(S(=O)(=O)N3CCOCC3)cc2c1=O	0	x	x	4	x
CN(C)S(=O)(=O)c1ccc(NC(=O)C2CC(=O)N(Cc3ccccc3)C2)cc1 (centres undefined)	0	-10	-1	31*	-6
Cc1c(C(=O)N2CCCCCC2)c(S(=O)(=O)Nc2ccc(OC(F)(F)F)cc2)c(C)n1C	1	x	x	2	x
N#Cc1c(NC(=O)/C=C/c2ccco2)sc2c1CCCC2	0	57*	-5	-22	-34
CC1=C(c2ccc(F)cc2)S(=O)(=O)N=C1N1CCC(C(=O)NCCc2cccc(C)c2)CC1	1	x	x	4	x
O=C(Nc1ccc(S(=O)(=O)Nc2ccccn2)cc1)c1cccc([N+](=O)[O-])c1	0	39*	3	-3	16
COc1ccc(C)cc1NC(=O)CN1C(=O)CCc2cc(S(=O)(=O)N3CCOCC3)ccc21	-1	x	x	6	x
CCCCOc1ccc(C2=NC(c3ccncc3)=Nc3ccc(OCC)cc3N2)cc1	-1	x	x	-1	x
Cc1nc2c(-c3ccc(F)cc3)c(C)nn2c(C)c1CCC(=O)NCc1cccc(Cl)c1	-1	x	x	8	x
Cc1nc2sccn2c(=O)c1S(=O)(=O)N1CCN(c2ccc(F)cc2)CC1	0	-11	-6	-4	-4
CC(C)(C)n1nc2c(c1NC(=O)Cc1ccc(F)cc1)CSC2	1	35*	-7	3	-8
O=C(CCN1CCCCC1)Nc1cccc(Br)c1	0	55*	-5	-11	-6
COc1ccc(CNC(=O)c2ccc(N3CCCC3)c(NC(=O)NCc3ccc(F)cc3)c2)cc1	1	x	x	-1	x
Cc1cccc(N2CCN(C(=O)C3CCCN(S(=O)(=O)c4ccc(Br)s4)C3)CC2)c1C (centres undefined)	1	x	x	13	x
COC(=O)c1ccccc1NC(=O)CSc1nnc(-c2ccc(C)cc2)o1	1	7	x	31*	x
O=C(NCc1ccccc1)Nc1cccn(Cc2ccc(Cl)cc2)c1=O	0	-25	-7	2	-9
O=C(CSC1=NCCN1)Nc1cccc(C(F)(F)F)c1	1	75*	-2	-21	-13
SMILES	D2 ag-1	D2 antag	D2 ag-2	D2 PAM-1	D2 PAM-2
CCn1cc(C(=O)OCC(=O)c2cc(C)n(-c3cccc(C(F)(F)F)c3)c2C)c(=O)c2ccc(C)nc21	-1	2	9	31*	8
Cc1ccc(S(=O)(=O)C2(C(=O)NC3CCCCC3C)CC2)cc1 (centres undefined)	0	5	-1	0	-6
O=c1[nH]cnc2nc(-c3ccccc3)c(-c3ccccc3)nc12	0	-10	-2	45*	-12
CCOc1ccc2[nH]c3c(NCCOC)ncnc3c2c1	-2	-10	-7	31*	12
Cc1cc(N2CCCC2)ccc1/C=C1\NC(=S)N(C)C1=O	36*	10	-1	-7	-5
Cc1cc(C)cc(NC(=O)CCCn2nc(C)c3c(C)n(-c4ccccc4)nc3c2=O)c1	1	-19	-5	33*!	-11
Cc1ccc2nc(-c3cc(NC(=O)/C=C/c4ccccc4)ccc3Cl)oc2c1	1	x	x	-1	x
CC(=O)[C@@]1(O)CC[C@H]2[C@@H]3CCC4=CC(=O)CC[C@]4(C)[C@H]3[C@@H](O)C[C@@]21C	-1	22	-5	-8	9
CC(=O)c1cccc(NC(=O)c2nc3ccccc3n(C)c2=O)c1	0	x	x	2	x
CCCOc1ccc(-c2c(C(=O)N/N=C/c3ccc(C)o3)nnn2-c2nonc2N)cc1	0	-1	-1	90*	-6
CCCCOc1ccc2c(C)cc(=O)oc2c1OCCCC	1	43*	-4	11	-10
CC(C)(C)NC(=O)C1c2ccccc2Oc2ccccc21	0	47*	-4	12	7
N#CCc1ccc(C(=O)c2ccccc2)s1	0	40*	4	16	-2
O=C(CCC(=O)N1CCc2ccccc21)Nc1ccccc1	0	36*	-2	-9	-10
O=C(O)c1ccccc1-c1ccccc1C(=O)NNc1ccccc1	37*	-28	-4	-5	5
Cc1oc2ccc(O)c(CN3CCN(C)CC3)c2c1C(=O)Nc1cccc(Cl)c1C	1	x	x	0	x
Cc1ccc(C)c(N2CCN(C(=O)C3CCC(CNS(=O)(=O)c4ccc(Br)s4)CC3)CC2)c1 (centres undefined)	x	x	x	1	x
CC1CCN(S(=O)(=O)c2ccc3c(c2)c(=O)c(C(=O)NCCc2ccccc2)cn3C)CC1	-1	x	x	-4	x
C=CCC(C#N)(c1ccc(OC)c(OC)c1)c1cnccn1 (centres undefined)	0	6	-4	5	-9
OC(COc1ccc(Cl)cc1)CN1CCN(c2ccccn2)CC1 (centres undefined)	x	x	8	x	-10

High-throughput results (PubChem BioAssay)
